# The source made the active and inactive calls.
# Columns and labels:
# [1] = A549 cell viability effects, profiling panel, calcein-AM fluorescence, 48 h, basal (AID 1162); settings: higher = more signal
# [2] = adipocyte viability effects, profiling panel, cell-based, 3T3-L1 adipocytes, calcein-AM fluorescence, 48 h, basal (AID 1163); settings: 3T3-L1 adipocytes viability, higher = more signal
# [3] = HepG2 cell viability effects, profiling panel, calcein-AM fluorescence, 48 h, basal (AID 1164); settings: higher = more signal
# [4] = MM1S cell viability effects, profiling panel, calcein-AM fluorescence, 48 h, basal (AID 1165); settings: higher = more signal;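 further: viability of MM1S multiple myeloma cells under basal unstimulated conditions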
# [5] = basal RPMI8226 viability, no added stimulus, profiling panel, cell-based, calcein-AM fluorescence, 48 h, PK04 Diversity Set (AID 1166); settings: RPMI8226 myeloma viability, higher = more signal;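 further: cells grown under basal conditions without added stimulus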
# [6] = basal HepG2 mitochondrial membrane potential changes, profiling panel, cell-based, JC-1 fluorescence, 24 h, 100 nL compound (AID 1167); settings: higher = more signal
# [7] = basal 3T3-L1 adipocyte mitochondrial potential changes, profiling panel, cell-based, JC-1 fluorescence, 3T3-L1 adipocytes, 24 h, 100 nL compound (AID 1168); settings: JC-1 mitochondrial fluorescence, higher = more signal, called active from +8 up or from −8 down
# [8] = basal RPMI8226 mitochondrial membrane potential changes, profiling panel, cell-based, JC-1 fluorescence, 24 h, 100 nL compound (AID 1169); settings: RPMI8226 myeloma, JC-1 mitochondrial potential fluorescence, higher = more signal
# [9] = basal MM1S mitochondrial membrane potential changes, profiling panel, cell-based, JC-1 fluorescence, 24 h, 100 nL compound (AID 1170); settings: higher = more signal
# [10] = A549 lung cancer cell viability effects, profiling panel, resazurin fluorescence, 24 h, PK04 Diversity Set (AID 1171); settings: higher = more signal, called active from +8 up or from −8 down
# Further: test concentration not given here.
Structure (SMILES),z-score [1],z-score [2],z-score [3],z-score [4],z-score [5],z-score [6],z-score [7],z-score [8],z-score [9],z-score [10]
CC1CC/C=C\[C@H]2OC34C=CCN(C(C)(C)C)C(=O)[C@H]3N(CCCCCO)C(=O)[C@@H]4C2C(=O)O1 (stereo not given in full),0.0683,0.525,0.0474,0.719,-0.561,-0.589,-0.226 (inactive),0.592,-0.203,-0.146 (inactive)
COC(=O)C1=CC(CCCO)=CC(c2cccs2)N(Cc2cccc(OC(F)(F)F)c2)C=C1C(=O)OC (stereo not given),-0.855,0.543,0.896,-2.69,-3.76,0.996,0.000649 (inactive),-0.786,-0.512,-0.257 (inactive)
C=CCOC(=O)[C@@]1(Cc2ccccc2)C[C@H]2CO[C@H](c3ccc(OC)cc3)N2C1=O,0.158,0.223,-0.311,-0.657,-1.5,-0.574,0.437 (inactive),-0.272,-0.47,0.864 (inactive)
CO[C@H]1O[C@H](CO)[C@@H](OC(=O)Nc2ccccc2)[C@H](OC(=O)c2cc3ccccc3[nH]2)[C@H]1OC(=O)c1cc2ccccc2[nH]1,-0.14,0.544,0.131,-0.294,-0.939,1.12,2.46 (inactive),-0.766,-0.61,-2.51 (inactive)
C=C[C@H]1C(C(=O)OCC)=CC[C@@H](c2ccccc2)N1S(=O)(=O)c1ccc(C)cc1,-0.438,-1.05,-0.708,-0.465,-1.46,5.08,-0.517 (inactive),-0.309,-1.21,0.69 (inactive)
CCCC[C@@H](O)C1=C(COc2ccccc2)C[C@H]2C(=O)N(Cc3ccccc3)C(=O)[C@H]2[C@H]1CO,0.553,-0.0277,0.913,-0.189,0.0172,1.17,0.0746 (inactive),-1.06,-0.172,-0.0959 (inactive)
CC(C)(C)OC(=O)COc1cccc(C(=O)CCN2CCOCC2)c1,1.06,0.477,-0.0751,-3.27,-4.4,-1.01,-0.0351 (inactive),-0.885,-2.04,1.5 (inactive)
C#CCN(Cc1ccccc1Br)[C@H](/C=C/c1ccccc1)[C@@H](O)Cc1ccccc1,-0.892,-0.566,-1.54,-1.63,-3.89,-2.68,-0.694 (inactive),-0.538,0.42,2.3 (inactive)
CN(C)C(=O)[C@]1(CCC(=O)OC(C)(C)C)N=C(c2ccc(OCCCO)cc2)O[C@@H]1c1ccccc1CN=[N+]=[N-],-0.307,0.911,0.697,0.545,0.259,1.74,-0.682 (inactive),0.124,-0.412,0.669 (inactive)
NC(=O)NCC#Cc1ccc2c(c1)[C@]1(C(=O)N2)[C@H](c2ccccc2OCCO)N2[C@H](c3ccccc3)[C@H](c3ccccc3)OC(=O)[C@H]2[C@@H]1C(=O)O,-0.371,-0.161,-1.06,-0.253,0.713,-0.716,0.485 (inactive),0.689,-0.394,1.73 (inactive)
O=C(Cc1ccccc1)[C@H]1C2C=CCCC(c3ccccc3)=C2CN1Cc1ccccc1 (stereo not given in full),0.128,0.169,0.436,0.743,0.602,0.655,0.122 (inactive),-0.196,0.584,0.807 (inactive)
C=C(/C(=C/C[C@H](OC(=O)c1ccncc1)c1ccc(CO)o1)c1cnc2ccccc2c1)C(C)C,1.07,0.521,-0.181,-2.88,-1.25,-0.211,0.0957 (inactive),0.319,-0.161,0.208 (inactive)
[N-]=[N+]=Nc1ccccc1C[C@]1(C(=O)NCC(O)CO)COC(c2ccc(OCCCO)cc2)=N1 (stereo not given in full),0.67,1.11,0.409,0.195,-0.0237,0.244,-0.257 (inactive),-0.847,0.639,0.837 (inactive)
CCCCC=C[C@@H](NC(=O)OCc1ccccc1Cl)c1ccccc1,-1.28,-1.2,-0.661,-0.919,-0.871,0.359,-0.337 (inactive),-0.623,-1.03,0.297 (inactive)
C=CCC(OC(C)=O)[C@@H]1[C@@H](N(Cc2ccc(-c3cccc(C(F)(F)F)c3)o2)C(=O)c2ccc(-c3ccccc3)cc2)c2cc(OCCCO)ccc2N1C(=O)Cc1ccc2ccccc2c1 (stereo not given in full),-0.713,1.22,0.374,0.502,-1.15,1.66,0.437 (inactive),-0.807,0.0299,0.378 (inactive)
O=C1[C@H]2C=C(I)[C@H](C[C@@H]2OCCOCCO)[C@@]12CO2,-0.461,-1.03,-0.773,-0.582,-0.537,-1.77,-0.473 (inactive),-0.196,-0.807,0.323 (inactive)
[N-]=[N+]=Nc1ccccc1C[C@]1(C(=O)NCCN2CCOCC2)COC(c2ccc(OCCCO)cc2)=N1,1.84,0.0471,1.31,0.534,0.586,0.157,0.959 (inactive),-0.264,-0.422,0.887 (inactive)

Structure (SMILES),z-score [1],z-score [2],z-score [3],z-score [4],z-score [5],z-score [6],z-score [7],z-score [8],z-score [9],z-score [10]
CC(C)=C1C(=O)C(c2ccccc2)=C2CN3C(=O)N(CCc4ccccc4)C(=O)[C@]3(Cc3ccc(C(F)(F)F)cc3)[C@H]21,0.549,0.66,-0.232,-1.14,-1.16,-1.5,-0.876 (inactive),-0.699,-0.746,-0.327 (inactive)
COC(=O)[C@@H]1N=C(c2ccc(OCCCO)cc2)O[C@@H]1c1ccccc1,0.623,0.469,-0.677,0.565,0.474,-0.659,-0.652 (inactive),0.278,-0.241,0.331 (inactive)
CCCC[C@@H]1C[C@H]1[C@@H](NC(=O)c1cccs1)c1ccccc1C(F)(F)F,0.11,-0.556,-0.305,-0.6,-1.72,-2.45,-1.22 (inactive),-0.307,-1.24,-0.462 (inactive)
Cc1ccc(S[C@]2(C(=O)NCC(F)(F)F)CC(=O)N(Cc3cc(C(F)(F)F)cc(C(F)(F)F)c3)[C@@H]2c2ccc(CO)cc2)cc1,0.0806,-0.547,0.643,-0.783,-0.759,-0.693,-0.658 (inactive),0.213,-0.299,-0.45 (inactive)
O=C1N(Cc2ccccc2)c2ccccc2C[C@]12N=C(c1ccc(OCCCO)cc1)O[C@@H]2c1ccccc1,-1.25,-0.372,-3.54,-2.32,-3.88,-1.05,0.162 (inactive),-1.22,-2.58,-2.07 (inactive)
CC[C@@H]1C=C(C(=O)O)[C@H](c2ccc(C#N)cc2)N1S(=O)(=O)c1ccc(C)cc1,-0.484,-0.364,-1,0.492,-0.95,-0.968,-0.552 (inactive),0.875,-1.06,-0.858 (inactive)
COc1ccc(CCNC(=O)[C@@]2(Cc3ccccc3I)c3ccccc3C(=O)N(C3CCCCC3)[C@H]2c2ccc(CO)cc2)cc1,1,2.42,-0.449,-1.93,-2.47,2.5,0.537 (inactive),-0.184,-1.17,-0.584 (inactive)
O=c1cccc(-c2ccc([N+](=O)[O-])cc2)o1,0.419,0.294,0.273,-0.369,-0.308,0.302,0.543 (inactive),0.379,-1.01,-0.0447 (inactive)
CCCCC(CC)C(O)C1C=CC2C(=O)N(c3ccccc3)C(=O)C2N1Nc1ccc(C#N)cc1 (stereo not given),1.99,-0.494,2.34,0.0084,0.368,-1.31,-1.61 (inactive),0.0604,-0.679,0.857 (inactive)
O=C1C2C=CC(C(O)C3CC=CCC3)N(Nc3ccccc3)C2C(=O)N1c1ccccc1 (stereo not given),-1.05,-0.0629,-1.2,-1.13,-1.14,-2.47,-0.858 (inactive),0.173,-1.02,-0.728 (inactive)
C[N+](C)(C)CCCCCCNC(=O)[C@@H]1C[C@@H]2C(=O)N3CCC[C@H]3C(=O)N2[C@@H]1c1ccc(O)cc1,-0.134,-0.329,-0.526,-0.403,-0.106,-1,-0.362 (inactive),-0.101,-0.637,1.78 (inactive)
O=C1NC(=O)C2C1C=CC(C(O)c1ccco1)N2Nc1ccc(Cl)cc1Cl (stereo not given),-0.396,-0.792,-1.16,-1.57,-0.941,-1.96,-0.298 (inactive),-0.977,-0.218,-2.08 (inactive)
O=C1OCCC=C[C@H]2OC34C=CCN(Cn5nnc6ccccc65)C(=O)[C@H]3N(CCCO)C(=O)[C@@H]4C12 (stereo not given in full),0.213,1.03,-1.1,0.114,-1.04,-0.746,0.147 (inactive),0.057,0.251,-0.618 (inactive)
C=C(COC)/C(=C/C[C@H](OC(=O)c1ccncc1)c1ccccc1OCCO)c1cc(C(=O)OC)ccc1OC,-0.0954,0.0589,-0.0472,-3.34,-1.58,1.94,-0.658 (inactive),-0.596,-0.159,0.315 (inactive)
CCCCC(CC)C(O)C1C=CC2C(=O)N(c3ccccc3)C(=O)C2N1Nc1ccccc1F (stereo not given),0.389,-0.21,-0.553,0.566,0.203,-0.639,-0.511 (inactive),0.51,-0.775,0.653 (inactive)
COc1ccc([Si](C)(C)[C@@H]2[C@@H](CC(=O)N(CCO)Cc3ccccc3)O[C@]3(C(=O)N(Cc4cccc(N5CCCCC5=O)c4)c4ccccc43)[C@H]2C)cc1,-1.2,0.579,-2.56,-1.43,-3.89,0.56,1.15 (inactive),-0.654,-1.26,-1.6 (inactive)
